FUS yeast rescue: rescues growth of FUS-expressing yeast; Potency, µM (series often up to 76.6 µM), usual class: activators; actives 0.24% (n = 390,000); S. cerevisiae FUS-expressing, growth rescue, OD600, 24 h;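 further: plate controls were DMSO vehicle for no effect and reference control for full effect; nearly all actives have a fitted effect of over 55% in size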
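Toxicity suppression screen in FUS-yeast. Cells induced with 2% galactose, starting OD 0.005, treated 24hr at 30C with compounds at multiple final concentrations; growth by OD600.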
aSyn yeast inh: inhibitors of alpha-synuclein toxicity in yeast; Yeast expressing alpha-synuclein, growth rescue, BacTiter-Glo, 24 h; actives 0.14% (n = 370,000); Potency, µM (doses to about 46.1 µM), inactives show top-dose growth rescue (activation), most hits filed as activators; further: % of control where 0% means no effect; nearly all actives have a fitted effect of over 65% in size
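Screening used galactose-induced yeast with toxic alpha-synuclein levels, exposed to compound for 24 hr at 30 deg C. Cell growth, read with BacTiter-Glo luminescence, gave the measured signal.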
Abeta yeast res: A-beta toxicity reversal in yeast; AID 1347071; Potency, µM (doses to about 46.1 µM), most hits filed as activators; actives 0.063% (n = 410,000); yeast expressing A-beta42, growth rescue, OD600, 48 h; response scale: 0% DMSO, 100% iron-clioquinol control; further: nearly all actives have a fitted effect of over 55% in size
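Growth rescue measured by 600 nm absorbance after 48 h yeast culture at 30 C with compound. Values normalized between DMSO and an equimolar ferric chloride plus clioquinol control.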
TDP-43 yeast inh: inhibitors of TDP-43 toxicity in yeast. TDP-43 expressing yeast growth rescue, BacTiter-Glo, 24 h. Potency, µM (titrated, usually from 46.1 µM), without a hit: at the top dose growth rescue (activation), actives largely listed as activators. actives 1.8% (n = 410,000); further: % of control where 0% means no effect; nearly all actives have a fitted effect of over 50% in size
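Luminescence from BacTiter-Glo reports growth of TDP-43-expressing yeast after 24 hr at 30 deg C with compound. Cells were raffinose-pregrown to mid-log, then seeded in galactose medium at OD600=0.02.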
* marks the source's active call; other numbers are inactive results; i = inactive; ? = inconclusive; / = not tested or not shown. Only some compounds are listed: those with a hit (about 2.1% of all), similar ones and a draw of the others. The call rests on the fitted dose curve; in most records, active means well fitted curve in the direction sought with a large enough effect; inconclusive means small, poorly fitted or top-dose-only effect, or another doubt; inactive means no such curve, though single readings can be large; an effect the other way counts as inactive or inconclusive. Potency means the concentration at half of the fitted maximal effect.

SMILES	FUS yeast rescue	aSyn yeast inh	Abeta yeast res	TDP-43 yeast inh
O=C1NCN(c2ccccc2)C12CCN(C(c1ccccc1OC(F)(F)F)c1nnnn1Cc1ccccc1)CC2 (configuration not stated)	10µM*	1%	i	0%
Cc1ccc(C(=O)Nc2c(C(=O)Nc3ccc(C)c(C)c3)sc3nc(C)cc(C)c23)cc1	i	/	i	?
O=C(NCc1ccc(Cl)cc1)C1CCCN(C(=O)c2cnn(-c3ccc(F)cc3)c2-n2cccc2)C1 (configuration not stated)	?	/	i	?
C[C@]12CC[C@H]3C(=CCc4cc(O)ccc43)[C@@H]1CCC2=O	i	2%	i	10µM*
Cc1ccc(C)c(N2CCN(c3nc4ccc(Cl)cc4n4cnnc34)CC2)c1	i	/	i	?
Nc1c(C(=O)Nc2ccc(Br)cc2F)sc2nc3c(cc12)N1CCC3CC1	i	2%	i	10%
COC(=O)C1=C(c2ccc(Cl)c(C(F)(F)F)c2)C[C@@H]2CC[C@H]1N2C(=O)NCc1ccco1	i	1%	i	22µM*
CC(=O)c1c(O)cc2c3c1OC(C)(C)C1CCC(C)(CC31)O2 (configuration not stated)	i	-11%	i	?
C=Cc1cc(OC)c2c(c1)c(=O)oc1c2cc(OC)c2c(O)ccc(C3OC(C)C(O)C(C)(O)C3O)c21 (configuration not stated)	/	0.63µM*	i	14µM*
O=C1N(c2ccc(Cl)cc2)C(c2cccnc2)N2CCCN12 (configuration not stated)	i	?	i	35µM*
Cc1ccc(NC(=O)COc2ccc(-c3nn(C)c(=O)c4ccccc34)cc2)cc1	i	/	i	?
CC(=O)O[C@H]1CC[C@@]2(C)C(=CC[C@@H]3[C@@H]2CC[C@]2(C)C(=O)CC[C@@H]32)C1	i	?	i	?
O=S(=O)(NC1CCCC1)OCC(Cl)(Cl)Cl	i	-4%	i	12%
COc1cc([C@@H]2c3cc4c(c(O)c3C[C@H]3COC(=O)[C@@H]32)OCO4)cc(OC)c1OC	/	1%	/	/
COC1=C(C)C(=O)c2c(c(COC(N)=O)c3n2C[C@@H]2[C@@H]3N2C)C1=O (some centres not stated)	/	0%	/	/
O=C1C(=O)C(Cl)=C(Cl)C(Cl)=C1Cl	i	?	i	4%
O=C1CC[C@@]2(O)C3Cc4ccc(O)c5c4C2(CCN3CC2CC2)[C@H]1O5 (some centres not stated)	/	-2%	/	/
CC(C)(C)C(=O)C(Oc1ccc(Cl)cc1)n1cncn1 (configuration not stated)	i	?	i	11µM*
Cc1ccc(NC(=O)Nc2ccc3nc(N4CCN(C)CC4)cc(C)c3c2)cc1F	i	/	i	?
COc1cccc(N2CCN(c3c4c(nc5nncn35)CCC4)CC2)c1	i	/	i	?
COC(=O)C1=C(c2ccc(Cl)c(C(F)(F)F)c2)C[C@@H]2CC[C@H]1N2C(=O)NCCOc1ccccc1	22µM*	2%	i	22µM*
O=C(c1ccc2c(c1)N(Cc1ccc(F)cc1)C(=O)c1ccccc1S2)N1CCC2(CC1)OCCO2	i	/	i	27%
Cc1ccc2n1Cc1cnnn1-c1ccccc1-2	i	1%	i	10µM*
CC1OC(O[C@H]2C[C@@H](O)[C@]3(CO)[C@H]4[C@H](O)C[C@]5(C)[C@@H](C6=CC(=O)OC6)CC[C@]5(O)[C@@H]4CC[C@]3(O)C2)C(O)C(O)C1O (some centres not stated)	/	0%	/	/
O=C(CCC1N=C2c3ccccc3N=C(SCc3cccc(Cl)c3)N2C1=O)N1CCN(c2ccccc2)CC1 (configuration not stated)	?	/	i	?
SMILES	FUS yeast rescue	aSyn yeast inh	Abeta yeast res	TDP-43 yeast inh
O=C(CN1CCOCC1)c1ccc2ccccc2c1	/	10%	/	/
N#Cc1cc(NC(=O)c2ccc(Cl)cc2)ccc1Sc1ccccc1	i	-10%	i	-41%
Oc1ccc2c3c1O[C@H]1c4oc5ccccc5c4C[C@@]4(O)C(C2)N(CC2CC2)CCC314 (some centres not stated)	/	2%	/	/
NC(Cc1ccc(C(F)(F)F)cc1)c1csc(Nc2nncc3ccccc23)n1 (configuration not stated)	?	-54%	i	?
O=C(CCl)c1ccc(O)c(O)c1	/	-15%	/	/
CC(C)Oc1cccc(NC(=O)c2cccn(Cc3ccc4c(c3)OC(F)(F)O4)c2=O)c1	i	11%	i	23%
C/C(=N\NC(N)=S)C12CC3CC(CC(C3)C1)C2	i	6%	?	14µM*
CCCCN1C(=O)NC(=O)C2(Cc3c(nc4c(C)cccn4c3=O)N3CCc4ccccc4C32)C1=O (configuration not stated)	?	18%	i	35µM*
CC(Cc1ccc(OCC(=O)O)cc1)NCC(O)c1cccc(Cl)c1 (configuration not stated)	/	3%	/	/
Cc1c(CCC(=O)N2CCCCC2)c(=O)oc2cc3occ(C(C)(C)C)c3cc12	i	/	i	?
CC(=O)OCC12CC(OC(=O)CC(C)C)C(C)=CC1OC1C(O)C(OC(C)=O)C2(C)C12CO2 (configuration not stated)	/	?	i	1.8µM*
Cc1cccc(-n2c(/C=C/c3cccc4ccccc34)nc3ccccc3c2=O)c1	i	/	i	35µM*
O=c1[nH]c2ccccc2n1C1CCN(C(c2cc3ccccc3o2)c2nnnn2Cc2ccccc2)CC1 (configuration not stated)	8.9µM*	3%	i	19%
COC(=O)C1=C(c2ccc(F)cc2F)C[C@@H]2CC[C@H]1N2C(=O)N1CCC(O)(c2ccc(Cl)cc2)CC1	?	?	?	20µM*
CCC(c1nnnn1-c1ccc2c(c1)OCCO2)N1CCC(n2c(=O)[nH]c3ccccc32)CC1 (configuration not stated)	i	-13%	i	16%
O=S(=O)(NC1CCCCCCC1)OCC(Cl)(Cl)Cl	i	-16%	i	35µM*
COC(=O)C1=C(c2cc3ccccc3s2)C[C@@H]2CC[C@H]1N2C(=O)NCc1ccc(F)cc1	?	?	i	10µM*
O=C(Oc1ccc2ccccc2c1)c1ccco1	i	-8%	i	11µM*
COc1ccc(S(=O)(=O)Cc2ccc(C(=O)N3CCC4(CC3)OCCO4)o2)cc1	i	-8%	i	2.5µM*
O=C1NC(=O)N(c2ccccc2)C(=O)/C1=C/C=C/c1ccco1	i	4%	i	7%
CCCc1cc(N2CCN(c3cccc(C)c3C)CC2)n2cnnc2n1	i	/	i	16µM*
CCN(C[C@H]1N[C@@](C)(C(=O)OC)[C@H]2C(=O)N(Cc3ccccc3)C(=O)[C@@H]12)C(=O)Nc1ccccc1	i	?	i	-11%
COC(=O)C1=C(c2cc3ccccc3s2)C[C@@H]2CC[C@H]1N2C(=O)NCc1ccccc1	i	2%	i	?
CCN(CC)C(=O)c1ccc2c(c1)C1C(Cl)C(Sc3ccccc3[N+](=O)[O-])CC1C(C(=O)O)N2 (configuration not stated)	40µM*	-23%	i	-34%
